Max response and Potency data for 91 compounds are collected here from PubChem BioAssay AID651814 (National Center for Advancing Translational Sciences (NCATS), 2012).

The whole screen tested about 2,100 compounds, of which about 590 (28%) were called active. Another 42% or so got no clear call; they are omitted. Calls come from the whole dose curve; as a rule, active = well fitted inhibition curve with a large enough effect; inconclusive = small, poorly fitted or top-dose-only effect; inactive = flat fitted curve, though single readings scatter. Some of the results follow.
Potency is the fitted concentration of half-maximal effect.

For this experiment, the target named is DNA dC->dU-editing enzyme APOBEC-3F (Homo sapiens) (UniProt Q8IUX4). Nature of the experiment: qHTS for inhibitors of Vif-A3F interactions: Cherry picks.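 For Max response: % of control where 0% means no effect; active compounds raise eYFP fluorescence by blocking Vif-driven A3F loss.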 Note: nearly all actives have a fitted effect of over 70% in size. The note with it: HeLa A3F-eYFP + Vif (tagged APOBEC3F with the HIV-1 protein that degrades it), eYFP fluorescence, 24 h. In a few lines: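 HeLa cells stably expressing A3F-eYFP plus Vif, cultured overnight, then exposed to compounds at several concentrations for 24 h at 37 deg C. Reduced Vif-driven degradation read as rising eYFP fluorescence (488 nm ex/500-530 nm em) by laser-scanning cytometry; MG132 as positive control.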
Sequence of DNA dC->dU-editing enzyme APOBEC-3F (Homo sapiens) (Q8IUX4 whole entry, looked up): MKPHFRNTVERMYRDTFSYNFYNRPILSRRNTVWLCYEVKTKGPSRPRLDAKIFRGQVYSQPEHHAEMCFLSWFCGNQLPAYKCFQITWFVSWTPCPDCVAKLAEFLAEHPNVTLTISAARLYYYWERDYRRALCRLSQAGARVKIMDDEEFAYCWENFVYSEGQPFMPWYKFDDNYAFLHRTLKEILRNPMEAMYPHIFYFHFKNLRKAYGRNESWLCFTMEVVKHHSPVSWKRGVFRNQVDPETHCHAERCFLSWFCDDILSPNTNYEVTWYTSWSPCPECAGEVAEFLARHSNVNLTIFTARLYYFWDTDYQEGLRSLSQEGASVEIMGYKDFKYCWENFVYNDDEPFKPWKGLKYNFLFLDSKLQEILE
Background: Quantitative high-throughput screening tests each substance at several concentrations.
Regarding `O=C(CSc1nc2ccccc2s1)c1cc2ccccc2o1`, the max response was -2.01% (inactive). Turning to `COc1ccc(N=Cc2sc(O)c3ccccc23)cc1`, the Potency is 8.86 µM (active). Consider `CC(C)NC(=S)N/N=C/c1sc(N2CCCCC2)nc1-c1cccs1`, for which the Potency is 16.4 µM (active). As for `COc1ccc(/C=C(/C(=O)c2cccs2)N2C=CC=CC2=C(C#N)C#N)cc1`, the max response was -25.3% (inactive). The same measure, in the same setting: to `CC(C)Cn1c(N)c(C(=O)COC(=O)c2ccc([N+](=O)[O-])o2)c(=O)n(C)c1=O` belongs 3.32% (inactive). Regarding `O=C1c2ccccc2-c2onc3c(N4CCN(C5CCCCC5)CC4)cc(NCCO)c1c23`, the Potency is 3.66 µM (active). As for `O=C(/C=C/c1ccncc1)c1cc(Cl)ccc1O`, the max response is 3.83% (inactive). On to `Cc1cc(N2CCCC2)ccc1/C=C1\NC(=S)N(C)C1=O`, for which the Potency is 1.84 µM (active). Consider `Clc1ccccc1Cn1c(/C=C/c2ccco2)nc2ccccc21`, for which the max response is -8.9% (inactive). On the same count and under the same terms, to `CC1=C(n2nnc3ccccc32)C(c2ccccc2)C(C#N)=C(N)O1` (stereo unspecified) belongs -5.98% (inactive).

On to `COc1cccc2nccc(/C=C/c3ccc(N(C)C)cc3)c12`, for which the Potency was 20.6 µM (active). On the same count and under the same terms, to `C=CCN1C=CC(=CC=C(C#N)C#N)C=C1` belongs 11.2 µM (active).

For the compound `Cc1cc(C)c2cc3c(N)c(C(=O)Nc4c(C)[nH]c(=O)[nH]c4=O)sc3nc2c1`, the Potency is 13 µM (active). Take `CC(=O)c1cc2c(cc1NS(=O)(=O)c1ccc(C)cc1)OCCO2`: the max response is -26.6% (inactive). As to `CN(Cc1cnn(Cc2ccccc2)c1)C(=O)c1cccc(S(=O)(=O)N2CCOCC2)c1`, the max response was -22% (inactive). With `Cn1c2ccccc2c2ccc3c(c21)C(=O)C=CC3=O`, the max response is 5.63% (inactive).

As to `CCN1/C(=C/c2ccc3ccccc3[n+]2CC)C=Cc2ccccc21`, the max response is -17% (inactive). Regarding `CCn1c2ccccc2c2cc(NC(=O)c3ccc(=O)oc3)ccc21`, the max response is -28.9% (inactive). For `CCC[N+](C)(C)c1ccc(/C=C/c2ccncc2)cc1`, the Potency was 2.31 µM (active).

As to `Cc1cccn2c(=O)c3cc(C#N)c(=NC(=O)c4cccs4)n(CCCOC(C)C)c3nc12`, the max response is -23.5% (inactive). Same read-out and setting: to `COc1cc(C=C2C(=O)c3ccccc3C2=O)cc(OC)c1OC` belongs -7.21% (inactive); to `CCN(CC)c1nc2cc(OC)ccc2cc1C#N`, -15.5% (inactive). In the case of `CN1C(=O)/C(=C\c2ccc(N(C)C)cc2)OC1=S`, the Potency was 7.9 µM (active). On the same count and under the same terms, next, `Nc1c(C(=O)Nc2ccc(S(=O)(=O)N3CCCC3)cc2)sc2nc3cc4c(cc3cc12)CCC4`: 6.51 µM (active). As to `Cc1ccc(NC(=O)CSc2n[nH]c(-c3ccccn3)n2)cc1`, the max response was -3.6% (inactive). For `Cc1ccc(C(=O)NCCn2c(N)c(C#N)c3nc4ccccc4nc32)cc1`, the Potency is 23.1 µM (active). The same measure, in the same setting: to `Cc1ccc2nc(/C(C#N)=C\c3ccc([N+](=O)[O-])o3)[nH]c2c1` belongs 3.26 µM (active); to `CCN(C)c1ccc(/C=C/c2ccnc3ccccc23)cc1`, 13 µM (active).

For the compound `COc1ccc2o/c(=N/NC(=O)c3cccs3)c(C(N)=O)cc2c1`, the Potency was 3.96 µM (active). The same measure, in the same setting: to `COc1ccc(-c2cnc3c(NC=O)cc(-c4ccoc4)cn23)cc1OC` belongs 11.2 µM (active). For the compound `COc1cccc(/C=N/n2c(C3CCCCC3)n[nH]c2=S)c1O`, the max response was 2.43% (inactive). For the compound `CCN1/C(=C\C=C(C(C)=O)C(C)=O)Sc2ccccc21`, the Potency is 18.4 µM (active). For `CC(=O)n1c2ccccc2c2nc3ccccc3nc21`, the Potency is 11.6 µM (active). Regarding `CCN(CC)c1ccc2cc(-c3nnc(-c4cccc(Cl)c4)o3)c(=O)oc2c1`, the Potency is 0.58 µM (active). Regarding `Cc1ccc(-c2nc(-c3cc4cccc(OCc5cccc(F)c5)c4oc3=O)no2)cc1`, the Potency was 18.4 µM (active). As for `CC(=O)N/N=C/c1cc(C(C)(C)C)cc(/C=N/NC(C)=O)c1O`, the Potency is 23.1 µM (active).

Turning to `O=C(O)c1ccc(N/N=C/C(Br)=C/c2ccccc2)cc1`, the max response was -18.2% (inactive). The same measure, in the same setting: to `c1cncc(-c2nc(NCc3cccs3)c3ccccc3n2)c1` belongs -5.9% (inactive).

Regarding `CC(=O)N1CCc2nc3sc(C(=O)c4ccc(F)cc4)c(N)c3c(C(F)(F)F)c2C1`, the Potency is 20.6 µM (active).

In the case of `COc1cc(/C=C2/CCC/C(=C\c3cc(O)c(OC)c(Cl)c3)C2=O)cc(Cl)c1O`, the Potency was 8.2 µM (active). Regarding `N#Cc1ccccc1NC(=O)CSc1nc(-c2ccccc2)cc(C(F)(F)F)c1C#N`, the max response was -28.7% (inactive). Take `N=C1S/C(=C\c2ccc(-c3cccc(Cl)c3)o2)C(=O)N1c1nccs1`: the Potency is 18.4 µM (active). With `CCN(CC)CCCNc1ccc2ncn3c4ccc(O)cc4c(=O)c1c23`, the Potency is 8.2 µM (active).

As to `CC(=O)Nc1sc(/C(C#N)=C/c2ccc(Cl)c(Cl)c2)nc1-c1ccc(C)cc1`, the Potency is 2.59 µM (active). The same measure, in the same setting: to `COc1cc(/C=C(\C#N)c2nc3ccccc3[nH]2)ccc1OCc1ccccc1F` belongs 18.4 µM (active). For the compound `CCC(=Nc1ccccc1O)C1=C(O)CC(c2ccccc2)CC1=O` (stereo unspecified), the max response was -8% (inactive).

On to `O=c1[nH]c2ccccc2n2c(=S)[nH]nc12`, for which the max response is -3.48% (inactive). Regarding `NC(=O)c1ccc(NC(=O)C#Cc2ccccc2)cc1`, the max response is -20.2% (inactive).

Take `COc1ccccc1-c1noc(-c2ccc(NCc3ccco3)c([N+](=O)[O-])c2)n1`: the Potency was 14.6 µM (active). Turning to `COc1ccc(OC)c(Nc2nc(-c3ccncc3)nc3ccccc23)c1`, the max response is -10.6% (inactive). In the case of `COc1cc(OC)c(C2Nc3cccc4cccc(c34)N2)c(OC)c1`, the max response was -0.492% (inactive). Consider `COc1cccc(N2CC(O)=C(c3nc4ccccc4s3)C2=N)c1`, for which the Potency was 5.59 µM (active). As for `CC(=O)c1cccc(NC(=S)N2c3ccccc3CC2C)c1` (stereo unspecified), the max response was 9.61% (inactive).

Turning to `COc1cc2c3nnc(-c4ccc(F)cc4)c-3cn(Cc3ccc(C)cc3)c2cc1OC`, the Potency is 9.94 µM (active). Regarding `Cc1cccc(OCCOc2ccccc2C=C(C#N)C#N)c1`, the max response was -24.6% (inactive).

Take `CC(C)CN(CC(C)C)S(=O)(=O)c1ccc(C(=O)Nc2sc3c(c2C(N)=O)CCN(C(C)C)C3)cc1`: the Potency is 20.6 µM (active).

As to `COc1ccc(N/C=C/c2nc(SC)nnc2C)cc1`, the max response is -11.1% (inactive). In the case of `COc1ccc(/C=C2\C(=O)NC(=S)N2C(=O)c2ccc(F)cc2)cc1`, the Potency is 13 µM (active). Turning to `C=C(C(=O)c1ccccc1)C(C)C(=C)C(=O)c1ccccc1`, the Potency is 12.5 µM (active).

Consider `ClCC1NCC(c2ccccc2Cl)c2c1[nH]c1ccccc21` (stereo unspecified), for which the max response was -5.81% (inactive). The same measure, in the same setting: to `O=C(NC(=S)N1CCN(C2CCCCC2)CC1)c1ccccc1` belongs 3.13% (inactive).

Take `N#C/C(=C\c1ccc([N+](=O)[O-])o1)c1nc2ccccc2[nH]1`: the Potency is 5.17 µM (active). `C[C@]12CCC[C@H](O1)c1c(cc3c(c1O)C(=O)c1c(O)cc(O)cc1C3=O)O2`: the Potency was 14.6 µM (active). With `O=C1/C(=C/c2ccc(N3CCCC3)cc2)NC(=S)N1C1CC1`, the Potency is 5.17 µM (active). Regarding `COc1cc(OC)cc(C(=O)Nc2ccc(N3CCN(C(=O)c4cccs4)CC3)cc2)c1`, the max response is -11.5% (inactive).

With `COc1ccc2oc(=O)c(-c3nc4ccccc4o3)cc2c1`, the Potency is 20.6 µM (active). Turning to `CS(=O)(=O)Nc1ccc(C2=NN(S(C)(=O)=O)C(c3ccc4nccnc4c3)C2)cc1` (stereo unspecified), the max response is -7.65% (inactive). On the same count and under the same terms, to `CCc1nnc(NC(=O)CSc2nnc(-c3ccccc3O)n2-c2ccc(C)cc2C)s1` belongs -23.9% (inactive). As for `CN(C)c1ccc(/C=C/c2cc(/C=C/c3ccc(N(C)C)cc3)c3ccccc3n2)cc1`, the Potency is 7.31 µM (active). Regarding `CCN(CC)c1ccc2cc(-c3nnc(-c4ccccc4)o3)c(=O)oc2c1`, the Potency is 0.0994 µM (active). `C1=Cc2ccccc2/C1=C\c1cc2c3c(c1)CCCN3CCC2`: the Potency was 18.4 µM (active). On to `O=C(N/N=C/c1c(O)n(-c2ccc(Cl)cn2)c(=O)c2ccccc12)c1ccncc1`, for which the max response was -9.07% (inactive). Regarding `COc1ccc(N2C(=O)NC3CC2(C)Oc2ccccc23)cc1OC` (stereo unspecified), the max response was -29.4% (inactive). `Cc1cccc(CN2C(=O)N/C(=C/c3ccc(C)s3)C2=O)c1`: the Potency was 9.94 µM (active). For `O=S(=O)(Nc1nc2ccccc2nc1N1CCN(c2ccccc2)CC1)c1ccc(F)cc1`, the max response was -24.2% (inactive). Still for that read-out and setting: to `O=S(=O)(Nc1nc2n(n1)C(c1ccccc1)C=C(c1ccc(Cl)cc1)N2)c1ccccc1` (stereo unspecified) belongs -9.71% (inactive). Turning to `COc1cnc(-c2ccccn2)nc1Oc1ccc(F)cc1F`, the max response is 2.31% (inactive). As to `NC(=O)CSc1nc2c(sc3ccccc32)c(=O)n1CCCC(=O)NCC1CCCO1` (stereo unspecified), the max response is 3.7% (inactive). Same read-out and setting: to `COc1ccc(C(C)(O)c2nc(-c3ccccc3OC)cs2)cc1` (stereo unspecified) belongs -27.4% (inactive). Turning to `CCCSc1nnc(N2C(=O)C(O)=C(C(=O)c3ccco3)C2c2ccccc2F)s1` (stereo unspecified), the max response is -6.1% (inactive). For `N#C/C(=C\c1ccc(C(=O)O)cc1)c1nc2sc3c(c2c(=O)[nH]1)CCCC3`, the max response was 1.2% (inactive). On the same count and under the same terms, to `O=C(NCc1cccnc1)c1ccc([N+](=O)[O-])o1` belongs -20.4% (inactive). On to `Cc1sc2ncnc(SCC(=O)NC(C)(C)C)c2c1C`, for which the max response was 0.663% (inactive).

For the compound `CCc1ccc2nc(SCC(=O)N3CC(=O)Nc4ccccc43)c(C#N)cc2c1`, the Potency was 15.8 µM (active). Still for that read-out and setting: next, `Fc1ccc(-c2cnn3c(-c4cccs4)ccnc23)cc1`: 4.98 µM (active).

In the case of `C=C(C)CNC(=S)NNC(=O)c1ccco1`, the max response is 4.89% (inactive). Take `CC(C)(C)C(=O)Nc1sc2c(c1C#N)CCN(Cc1ccccc1)C2`: the max response is -17.1% (inactive). Regarding `Cc1ccc(-n2nc3c(SCCN4CCOCC4)nnc(C)c3c2C)cc1`, the max response was -16.8% (inactive). For `O=C(Nc1ccccc1OC(=O)c1ccccc1)c1ccccc1`, the Potency is 17.7 µM (active).

For `CN1/C(=C\C=C(/C#N)C(=O)Nc2ccccc2F)C(C)(C)c2ccccc21`, the Potency is 20.6 µM (active). The same measure, in the same setting: next, `Cn1cc(/C=C/c2ccc3ccccc3n2)c2ccccc21`: 20.6 µM (active).
